Records with an inconclusive call do not appear. Unmarked numbers belong to inactive results. Activity calls are given as the source filed them. Calls come from the whole dose curve; as a rule, active = well fitted cell-killing curve with a large enough effect; inconclusive = small, poorly fitted or top-dose-only effect, or effect the other way; inactive = flat fitted curve, though single readings scatter.
Test system: Tov112D
Assay: Primary qHTS to identify gynecologic anti-cancer compounds using libraries of approved drugs and bioactive compounds (AID 1345084); note: nearly all actives have a fitted effect of over 55% in size
Conditions: Gynecologic cancer cell panel viability, ATPlite luminescence, 48 h; series mostly up to 57.5 µM; activity change, negative = cytotoxicity: at the top concentration
Summary of the method: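 Five-point cytotoxicity, 48 h drug exposure at 37 C, 5% CO2, on cells seeded 16 h beforehand. ATP content read by ATPlite luminescence.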
% is set by controls: 0 for no effect and ±100 for the full control effect; potency is the fitted concentration of half-maximal effect.

Compared with `Nc1ncnc2c1ncn2[C@@H]1O[C@H](CO)C[C@H]1O`, `CC(C)N(CCCNC(=O)Nc1ccc(C(C)(C)C)cc1)C[C@H]1O[C@@H](n2cc(Br)c3c(N)ncnc32)[C@H](O)[C@@H]1O` is higher in “activity change, negative = cytotoxicity” value: -18.7% for the first, 1.16% for the second.

Compared with `OCC(Cc1ccccc1)Nc1nc(Oc2ccc3c(c2)CCC3)nc2c1ncn2Cc1ccc(-c2ccccc2)cc1` (stereo not given), `CNCc1ccc(C)c(NC(=O)c2ccc(Nc3nc(-c4ccccc4)c4ccccc4n3)cc2)c1` is higher in “activity change, negative = cytotoxicity” value: -16.8% for the first, 2.16% for the second.

Compared with `Cc1cc2nc(NCCCO)n(CC(=O)c3cc(C(C)(C)C)c(O)c(C(C)(C)C)c3)c2cc1C`, `OCC(CO)(CO)NCC(O)Cn1c2ccc(Cl)cc2c2cc(Cl)ccc21` (stereo not given) is higher in “activity change, negative = cytotoxicity” value: -6.6% for the first, 4.12% for the second.

Compared with `CC1(C)CC23[C@@H]4CC(=O)[C@@H]2COC(=O)[C@@H]3CC[C@H]41`, `CC(C)CCC[C@@H](C)[C@H]1CC[C@H]2[C@@H]3CC=C4C[C@@H](OC(=O)NCCN(C)C)CC[C@]4(C)[C@H]3CC[C@]12C` is higher in “activity change, negative = cytotoxicity” value: 7.07% for the first, 21.6% for the second.

Compared with `CC[C@H](CO)Nc1nc(Nc2cccc(-c3ccccn3)c2)c2ncn(C(C)C)c2n1`, `COc1ccccc1NC(=O)Nc1ccc2ccccc2c1` is higher in “activity change, negative = cytotoxicity” value: -11.4% for the first, -2.41% for the second.

Going from `Cc1ccccc1C(=O)Nc1ccc(C(=O)N2CCC[C@@H](O)c3cc(Cl)ccc32)c(C)c1` to `CCOC(=O)c1cccc(CNc2ccc(N(C)C(=O)Nc3ccccc3)cc2)c1`, the “activity change, negative = cytotoxicity” value falls from -9.05% to -24%.

Compared with `CCCCn1c(-c2ccccc2)nc(-c2ccccc2)c1CN(Cc1ccc2c(c1)OCO2)Cc1ccc2c(c1)OCO2`, `CCS(=O)(=O)N(Cc1cccnc1)c1cccc(-c2ccc(C#N)cc2)c1` is lower in “activity change, negative = cytotoxicity” value: 8.07% for the first, -8.72% for the second.

Going from `CC1CCN(C(c2ccc(F)cc2)c2ccc(C(C)C(=O)O)cc2-c2ccc(C(F)(F)F)cc2)CC1` (stereo not given) to `O=[N+]([O-])c1ccc(-[n+]2nc(-c3ccccc3)nn2-c2ccc(I)cc2)cc1`, the “activity change, negative = cytotoxicity” value rises from -12.5% to -0.785%.

First: COc1ccc(CNC(=O)Nc2ncc([N+](=O)[O-])s2)cc1
Second: CC(C)(C)c1ccc(CNC(=S)NCc2ccc(NS(C)(=O)=O)c(F)c2)cc1
The “activity change, negative = cytotoxicity” value of the first is higher: -21.4% for the first, -32.5% for the second.

First: CC(=O)C1=C(O)C2c3c[nH]c4cccc(c34)CC2C(C)(C)N(C)C1=O (stereo not given)
Second: CC1CCC(n2c3cnccc3c3cnc(Nc4ccc5c(n4)CCN(C(=O)CO)C5)nc32)CC1 (stereo not given)
The “activity change, negative = cytotoxicity” value of the first is lower: -3.7% for the first, -0.259% for the second.

For `CC(=O)N[C@@H](CC(=O)O)C(=O)N[C@@H](CCC(=O)O)C(=O)N[C@H](C(=O)N[C@@H](CC(=O)O)C(=O)Nc1ccc2c(C)cc(=O)oc2c1)C(C)C`, the “activity change, negative = cytotoxicity” value was -26.4%.

Going from `O=C(NC(NC(=S)Nc1ccc(F)c([N+](=O)[O-])c1)C(Cl)(Cl)Cl)C(c1ccccc1)c1ccccc1` (stereo not given) to `C=C1[C@@H](C)[C@H]2[C@H](Cc3c[nH]c4ccccc34)NC(=O)[C@]23C(=O)/C=C/C(=O)[C@H](O)/C(C)=C\[C@@H](C)C/C=C/[C@H]3[C@@H]1O`, the “activity change, negative = cytotoxicity” value falls from -2.14% [at 25.3 µM] to -24.8% [at 25.3 µM].

For `C=C(C)[C@@H]1CC[C@]2(C(=O)O)CC[C@]3(C)C(CCC4[C@@]5(C)C[C@@H](O)[C@H](O)C(C)(C)C5CC[C@]43C)C12` (stereo not given in full), the “activity change, negative = cytotoxicity” value was -20.7% [at 25.3 µM].

For `C=C1[C@@H](C2=CC(=O)OC2)CC[C@@]2(O)[C@@H]1CC1[C@H]2CC[C@@H]2C[C@@H](O[C@H]3O[C@@H](C)[C@@H](O[C@@H]4O[C@H](CO[C@@H]5O[C@H](CO)[C@@H](O)[C@H](O)[C@H]5O)[C@@H](O)[C@H](O)[C@H]4O)[C@H](OC)[C@H]3O)CC[C@]12C` (stereo not given in full), the Potency was 2.24 µM (active).
